Assay outcomes: PubChem BioAssay, several laboratories
Mtb FBA inh: Mtb fructose-bisphosphate aldolase inhibition | P9WQA3 | purified M. tuberculosis FBA, fluorescence read-out | inhibition, % at 1 µM | 2.3% of 360,000 active | AID 588726;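 also: 0% = vehicle and 100% = reference inhibitor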
Rv3671c inh: inhibitors of M. tuberculosis serine protease Rv3671c; P9WHR9; inhibition, % at 5.96 µM; 0.048% of 320,000 active; in the data active = inhibition above about 38%;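 also: extracellular domain of Rv3671c used as enzyme; 0% = enzyme with DMSO and 100% = no enzyme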
GDH-TPI counter-1: counter-screen for M. tuberculosis FBA inhibitors: GDH-TPI coupled enzymes. 1.2% of 360,000 active. inhibition, % at 4.8 µM. GDH-TPI coupled enzyme counterscreen, NADH absorbance. AID 588335; in the data active = inhibition above about 30%;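 also: 0% = DMSO wells and 100% = wells lacking the enzyme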
RecA splice inh: inhibitors of M. tuberculosis RecA intein splicing; P9WHJ3; cell-free RecA intein splicing, fluorescence; inhibition, % (no concentration beside the values); 0.75% of 290,000 active; AID 2221; in the data active = inhibition above about 30%;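 also: 0% = vehicle wells and 100% = reference inhibitor control wells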
Target sequence (P9WHJ3 whole entry, looked up, canonical isoform): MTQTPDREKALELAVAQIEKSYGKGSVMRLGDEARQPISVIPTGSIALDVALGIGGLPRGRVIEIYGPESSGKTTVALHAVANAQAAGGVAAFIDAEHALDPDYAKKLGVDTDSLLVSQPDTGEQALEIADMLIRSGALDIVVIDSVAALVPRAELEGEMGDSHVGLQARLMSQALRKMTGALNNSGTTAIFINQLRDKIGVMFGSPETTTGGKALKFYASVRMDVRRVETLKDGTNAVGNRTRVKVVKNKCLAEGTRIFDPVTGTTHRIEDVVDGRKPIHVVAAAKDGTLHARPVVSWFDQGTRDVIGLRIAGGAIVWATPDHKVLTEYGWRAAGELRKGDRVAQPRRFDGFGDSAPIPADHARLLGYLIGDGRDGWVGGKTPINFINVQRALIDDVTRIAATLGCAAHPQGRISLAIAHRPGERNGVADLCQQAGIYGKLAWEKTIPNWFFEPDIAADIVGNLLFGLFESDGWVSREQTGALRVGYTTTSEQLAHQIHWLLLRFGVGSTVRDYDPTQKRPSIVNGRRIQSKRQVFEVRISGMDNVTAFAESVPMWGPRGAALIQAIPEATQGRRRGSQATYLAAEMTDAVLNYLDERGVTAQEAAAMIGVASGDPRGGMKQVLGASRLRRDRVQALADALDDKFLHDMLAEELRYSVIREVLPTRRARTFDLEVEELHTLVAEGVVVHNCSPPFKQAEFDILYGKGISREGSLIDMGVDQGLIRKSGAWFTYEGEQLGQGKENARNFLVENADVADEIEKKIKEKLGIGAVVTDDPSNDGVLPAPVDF
Mtb bLac sens: beta-lactam sensitization of Mtb H37Rv; M. tuberculosis H37Rv growth with meropenem, percent inhibition; inhibition, % at 25 µM; 0.27% of 330,000 active; AID 434955; call rule not given here;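 also: growth measured after seven days incubation then overnight dye step; 0% = bacteria only wells and 100% = bacteria with antibiotic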
Mtb UGM inh: blocks M. tuberculosis UGM enzyme. AID 504406. purified UGM, fluorescence polarization probe displacement. 0.06% of 320,000 active. P9WIQ1. inhibition, % at 10 µM; in the data active = inhibition above about 10%, passing the limit was not always enough
Mtb FBA confirm: confirmation of M. tuberculosis fructose-bisphosphate aldolase inhibitors; AID 651616; 78% of 5,600 active; inhibition, % at 1 µM; purified M. tuberculosis FBA, fluorescence read-out; shares compounds with Mtb FBA inh;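 also: 0% = vehicle wells and 100% = reference inhibitor wells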
GDH-TPI counter-2: inhibits GDH-TPI coupling enzymes, flagging Mtb FBA hits | shares compounds with Mtb FBA inh | GDH-TPI coupled enzyme counterscreen, fluorescence | inhibition, % at 1 µM | 81% of 5,600 active; in the data active = inhibition above about 10%
GDH-TPI dose: inhibits GDH-TPI coupling enzymes in dose response. shares compounds with Mtb FBA inh. GDH-TPI coupled enzyme assay, fluorescence, artifact counterscreen. IC50, µM. 79% of 170 active; call rule not given here
The depositor's hits bear a star; i = inactive; ? = inconclusive; . = no result shown; + = active, no number. This is a sample that favours compounds with a hit; in the whole collection about 4% have one here. Rule as the data show it, unless noted: active = inhibition above about 27%; inactive = the rest.

SMILES | Mtb FBA inh | Rv3671c inh | GDH-TPI counter-1 | RecA splice inh | Mtb bLac sens | Mtb UGM inh | Mtb FBA confirm | GDH-TPI counter-2 | others
COc1ccc(C(=O)N2CCN(c3ccc([N+](=O)[O-])c(NCCc4ccc(OC)c(OC)c4)c3)CC2)cc1 | -2 | 4 | 13 | -3 | ? | 1 | . | .
C=CCn1c(=N)c(C#N)cc2c(=O)n3ccccc3nc21 | 51* | -3 | 2 | i | -6 | -2 | 128* | 111*
O=C(N/N=C/c1ccc(-c2ccccc2)o1)c1ccccc1O | -1 | 7 | 29 | -1 | 69 | 3 | . | .
COc1ccc(-c2nc(CSCC(=O)N3CCC4(CC3)OCCO4)c(C)o2)cc1OC | 8 | -8 | -3 | 0 | ? | 3 | . | .
Oc1ccccc1C=Nc1cccc2ccccc12 | 42* | -6 | -7 | 2 | 4 | 2 | 15 | -3 | GDH-TPI dose=9.3*
Cc1ccc(C(=O)c2ccc([N+](=O)[O-])cc2)cc1 | 1 | -6 | 7 | 2 | 4 | 0 | . | .
CCCCNc1nc(N)ncc1[N+](=O)[O-] | -2 | -7 | 9 | 0 | -4 | 2 | . | .
CCOc1ccc(-n2nc3ccc(N)cc3n2)cc1 | 74* | . | 16 | 1 | 25 | 1 | 14 | 1 | GDH-TPI dose=1.1*
Cc1ccc(Cn2c(=N)c(C(=O)NC3CCCC3)cc3c(=O)n4ccccc4nc32)cc1 | 53* | -7 | 9 | 0 | 8 | 2 | 99* | 98*
O=C(O)CN1C(=O)/C(=C/c2ccccc2Br)Oc2ccccc21 | 83* | 3 | 8 | -7 | -1 | 0 | -5 | -5
COC(=O)C1=C(c2ccc(F)cc2OCc2ccccc2)C[C@@H]2CC[C@H]1N2C(=O)NCc1cc(C)oc1C(F)(F)F | 0 | -5 | 8 | . | -6 | 5 | . | .
CS(=O)(=O)N(CCc1ccccc1)CC(=O)NCc1ccccc1Cl | 12 | 8 | -9 | 1 | 1 | -2 | . | .
CC(C)NC(=O)C1(C)CCN1C(=O)Cc1ccc(-c2ccccc2)cc1 (configuration not stated) | 1 | . | -7 | . | . | . | . | .
CCn1cc(-c2ccnc3cc(C(=O)O)nn23)c(C)n1 | 84* | 3 | 12 | -12 | -1 | 0 | 76* | 58*
COCCNC(=O)C1(C)CCCN(Cc2cc(-c3ccccc3)on2)C1 (configuration not stated) | 3 | . | -5 | . | . | . | . | .
COc1ccc2nc(NCCCNC(=O)c3cc(OC)c(OC)c(OC)c3)c(C#N)cc2c1 | 32* | 8 | 8 | -393 | ? | 0 | 13 | -5 | GDH-TPI dose=4.4*
Cc1c(C)c2cc(Cl)c(OCc3nn[nH]n3)cc2oc1=O | 55* | -2 | 12 | 5 | -3 | 0 | 92* | 75*
CCCn1c(-c2ccc(OC)cc2)nc2nc3ccccc3nc21 | 42* | -10 | 43* | -14 | -10 | 3 | 98* | 79*
COc1cc(CN2CCNC(=O)C2CC(=O)NCCCN2CCOCC2)cc(OC)c1 (configuration not stated) | 1 | 3 | 2 | -1 | -4 | 1 | . | .
Cc1cc(OCC(=O)NCc2cccnc2)c2c(C)c(C)c(=O)oc2c1 | 30* | 0 | 3 | -1 | 8 | -2 | 140* | 122*
CC1(C)CC(N2CCOCC2)=CC(=[N+]2CCOCC2)C1 | -6 | 5 | 29 | -1 | -7 | -4 | . | .
CCOC(=O)c1ccccc1NC1CC(=O)N(c2ccccc2C)C1=O (configuration not stated) | 102* | -5 | 9 | -2 | -9 | 1 | 135* | 139*
COc1ccc2oc(C(=O)Nc3nnc(C)s3)c(C)c2c1 | 29* | -3 | 23 | . | -4 | 2 | 81* | 63*
C=C(C)Cn1c(N2CCCC2)nc2c1c(=O)n(C)c(=O)n2C | 33* | 7 | 3 | 1 | 2 | 0 | 157* | 109*
CCCCC(=O)Nc1ccc2oc(-c3ccncc3)nc2c1 | 14 | 11 | 13 | -2 | 3 | 0 | . | .
SMILES | Mtb FBA inh | Rv3671c inh | GDH-TPI counter-1 | RecA splice inh | Mtb bLac sens | Mtb UGM inh | Mtb FBA confirm | GDH-TPI counter-2 | others
O=C(c1ccco1)N1N=C(c2cccs2)CC1c1ccc(F)cc1 (configuration not stated) | 1 | -5 | 21 | 13 | -6 | 2 | . | .
CCOC(=O)Cn1c(C)c(Br)c(COC)c(C#N)c1=O | 1 | 7 | 2 | . | 7 | -1 | . | .
O=C(COc1ccccc1)Nc1ccc(-c2nnc(-c3ccco3)o2)cc1 | 36* | 4 | 3 | 6 | 0 | -1 | 4 | 5
CC(NC(=O)CN1C(=O)NC2(CCc3ccccc32)C1=O)c1ccccc1 (configuration not stated) | 0 | 5 | -5 | . | -1 | . | . | .
Cc1cc(-c2ccccc2C(=O)NC2CCCCC2)on1 | -1 | 0 | 6 | -2 | -2 | -2 | . | .
COc1ccc(CNC(=O)[C@H](C)NC(=O)N2CCn3c2nc2ccccc23)cc1 | 0 | -2 | 9 | 0 | -1 | -2 | . | .
Cc1ccc(-n2nc3ccc(N)cc3n2)cc1 | 64* | -2 | 20 | -30 | -5 | 3 | 39* | 23*
CCSc1nnc(C)c2ccccc12 | 0 | 3 | -3 | 1 | -7 | -2 | . | .
CCCCCCC1CCC(C(=O)NC(CCSC)C(=O)NC(C(=O)OC)C(C)C)CC1 (configuration not stated) | 1 | 0 | 5 | 2 | -4 | 1 | . | .
CCc1nc(N2CCOCC2)c(C#N)c2c1CCCC2 | 38* | -14 | 2 | 4 | 15 | 1 | + | +
Cc1cccc(C2=NN(c3ccccc3)[C@@H](C(=O)N3CCOC3=O)[C@@H]2c2ccc([N+](=O)[O-])cc2)c1 | -6 | . | 16 | . | . | . | . | .
N#Cc1c(-c2ccco2)cc(-c2ccccc2)[nH]c1=O | 78* | 0 | 15 | -15 | -9 | 3 | 80* | 68*
Cc1c(NC(=S)N/N=C/c2ccc(Br)cc2)c(=O)n(-c2ccccc2)n1C | 0 | 3 | 18 | -3 | -6 | 2 | . | .
COc1cc(/C=C2/C(=O)N(c3ccc(Br)cc3)N=C2C)cc([N+](=O)[O-])c1O | . | 2 | . | 17 | 2 | 1 | . | .
